High-throughput results as filed in PubChem.
Tau fluor counter: counter-screen for tau fibril formation inhibitors; tau K18 P301L Alexa594 fluorescence, heparin fibrillization; Potency, µM (doses to about 57.7 µM), inactives show at the top dose activity change, negative = decrease; hit rate 0.93% among 280,000; also: potency is read from the fitted curve at half-maximal effect; nearly all actives have a fitted effect of over 55% in size
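Human K18 P301L tau (15 uM unlabeled plus 0.24 uM Alexa 594-labeled, final) in 100 mM sodium acetate pH 7 was mixed with compound and 20 uM heparin and incubated 6 hr at 37 C.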
Tau fibril ThT: blocks human tau fibril formation measured by thioflavin T | recombinant tau K18 P301L (four-repeat tau fragment), heparin-induced fibrillization, ThT fluorescence | P10636 | Potency, µM (top dose mostly 57.4 µM), for inactives: top-dose activity, negative = inhibition, hits mostly inhibitors | hit rate 2.1% among 270,000; also: potency is read from the fitted curve at half-maximal effect; nearly all actives have a fitted effect of over 55% in size
Target sequence (P10636 561-689 P618L limits assumed): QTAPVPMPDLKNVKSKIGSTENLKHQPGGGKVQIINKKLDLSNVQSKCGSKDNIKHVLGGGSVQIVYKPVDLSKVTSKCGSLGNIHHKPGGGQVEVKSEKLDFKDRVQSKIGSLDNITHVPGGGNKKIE
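K18 P301L tau (15 uM + 0.24 uM Alexa 594-tagged), heparin 20 uM, NaOAc pH 7, 6 h 37 C; ThT 30 uM, 1 h RT, ex 450/em 510 nm.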
TRb-SRC2 inh: disrupts binding of human TR beta to SRC2; P10828; Potency, µM (top dose mostly 106 µM), inactives show at the highest dose activity change, negative = inhibition, most hits filed as inhibitors; hit rate 0.065% among 280,000; AID 1469; TRbeta-SRC2 peptide binding, fluorescence polarization; receptor liganded with 1 µM T3;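 also: potency is read from the fitted curve at half-maximal effect; plate controls were bound peptide for no effect and peptide without receptor for full effect; nearly all actives have a fitted effect of over 50% in size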
Target sequence (P10828 whole entry, looked up): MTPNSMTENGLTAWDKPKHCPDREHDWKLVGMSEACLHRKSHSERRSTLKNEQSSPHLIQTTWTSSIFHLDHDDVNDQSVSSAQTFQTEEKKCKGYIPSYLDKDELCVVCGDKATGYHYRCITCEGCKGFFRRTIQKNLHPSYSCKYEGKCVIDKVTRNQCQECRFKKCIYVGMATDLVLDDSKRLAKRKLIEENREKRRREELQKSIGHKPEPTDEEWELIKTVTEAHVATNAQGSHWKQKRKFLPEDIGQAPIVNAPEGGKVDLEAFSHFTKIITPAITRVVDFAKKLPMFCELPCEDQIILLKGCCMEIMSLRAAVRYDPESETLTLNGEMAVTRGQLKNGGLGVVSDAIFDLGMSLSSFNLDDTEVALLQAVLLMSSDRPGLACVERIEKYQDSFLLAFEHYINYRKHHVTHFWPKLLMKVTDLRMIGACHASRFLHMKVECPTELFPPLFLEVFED
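Binding of a 20-amino-acid Texas Red SRC2 peptide (20 nM) to TRb ligand-binding domain (0.6 uM) with agonist T3 at 1 uM was followed by fluorescence polarization after a 5 hr room-temperature incubation.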
PNC inhibitor: inhibitors of perinucleolar compartment assembly; PC3M PTB-GFP, PNC prevalence imaging, 16 h; hits give low values; activity change (PNC), negative = inhibition, % at 10 µM; hit rate 3.1% among 140,000;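 active = readout at or below -70, meaning at least 70% loss of cells showing the perinucleolar compartment, a nuclear body marking cancer cells; inconclusive = readout between -30 and a set limit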;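 also: plate controls were DMSO wells for no effect and camptothecin positive control wells for full effect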
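Read-out is percentage of cells bearing a perinucleolar compartment, from automated 20x imaging of fixed, Hoechst-stained PC3M PTB-GFP cells. Cells were seeded 4 h, then exposed 16 h to compound (23 nl of library stock) in duplicate plates.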
Tau fibril FP: tau fibrillization inhibition (FP); hit rate 0.39% among 280,000; Potency, µM (top dose mostly 57.7 µM), inactives show top-dose activity, negative = inhibition, usual class: inhibitors; K18 P301L tau heparin fibrillization, Alexa594 FP, 6 h; AID 1468; also: potency is read from the fitted curve at half-maximal effect; nearly all actives have a fitted effect of over 55% in size
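Quantitative HTS format: compounds meet 15 uM recombinant K18 P301L tau and Alexa 594-tau tracer in 100 mM sodium acetate pH 7; 20 uM heparin triggers fibrillization at 37 C over 6 hr; FP gives the signal.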
TexasRed fluor: alters Texas Red total fluorescence, flagging assay interference; hit rate 0.29% among 280,000; Potency, µM (titrated, usually from 106 µM), for inactives: at the top dose fluorescence change, negative = quenching; TRb/SRC2 Texas Red total fluorescence interference; active = well fitted curve in either direction with a large enough effect; inconclusive = small, poorly fitted or top-dose-only effect; also: potency is read from the fitted curve at half-maximal effect
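Human TRb ligand-binding domain at 0.6 uM with 20 nM Texas Red SRC2 peptide in Tris buffer containing 1 uM T3 and 5% DMSO, incubated with compound 5 h at ambient temperature. Total fluorescence (555/632 nm) calculated as parallel + 2 × perpendicular.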
Starred values were filed as active, the others as inactive; ? = inconclusive; . = no result shown; [ ] = another dose, or the depositor's remark. Hits are enriched below; roughly 4.6% of the tested compounds scored in any of these assays. Unless noted, calls follow the shape of the dose curve; as a rule, active = well fitted curve in the direction sought with a large enough effect; inconclusive = small, poorly fitted or top-dose-only effect, or another doubt; inactive = no such curve, though single readings can be large; an effect the other way counts as inactive or inconclusive. Unless noted, % is scaled to controls: 0 for no effect and ±100 for the full control effect.

SMILES	Tau fluor counter	Tau fibril ThT	TRb-SRC2 inh	PNC inhibitor	Tau fibril FP	TexasRed fluor
Nc1nn2c(C(F)(F)F)cc(=O)[nH]c2c1N=Nc1cccc(F)c1	?	7.9µM*	9%	.	-15%	?
Cc1c(NC(=O)CSc2nnc(-c3ccco3)n2-c2ccccc2)c(=O)n(-c2ccccc2)n1C	-2%	3%	2%	?	-2%	2%
O=C(CSCc1ccc(Cl)cc1)NN=C1CCCCCC1	-11%	-11%	-11%	-93*	-10%	-1%
CCN(c1ccccc1)S(=O)(=O)c1ccc2[nH]cc(C(=O)NCc3ccc(C)cc3)c(=O)c2c1	?	11%	-12%	.	3.5µM*	-55%
CCCOC(=O)Nc1sc2c(c1C(N)=O)CCCC2	-8%	?	13%[53 µM]	.	-5%	-3%[53 µM]
O=C(O)C1CCCCC1C(=O)Nc1ccc(Cl)cc1Cl (stereo not drawn)	-4%	-1%	-8%	-23	4%	2%
COc1ccc(Nc2nc(N)nc(CSc3nc4cc(OC)ccc4s3)n2)cc1	14µM*[quencher]	?	9%	.	-2%	-13%
COC(=O)c1cccc(NC(=O)c2cnoc2C)c1	-6%	-3%	-19%	-119*	-6%	1%
O=C(O)c1ccc(S(=O)(=O)NC2CC2)cc1	15%	.	8%	.	6%	-2%
CCc1ccccc1NCC(=O)Nc1ccc(Cl)c(C(F)(F)F)c1	18µM*[quencher]	-19%	5%	-23	?	-1%
Cn1cc(SCC(=O)Nc2nc3ccccc3s2)c2ccccc21	?	?	1%	-89*	-9%	1%
O=C1c2ccccc2C(=O)C12OC2c1cccc2ccccc12 (stereo not drawn)	-13%	2.5µM*	-1%	?	4.5µM*	6%
COc1cc2oc(=O)cc(-c3ccc(-c4ccc(O)cc4)cc3)c2c(OC)c1OC	10µM*[quencher]	?	5%	.	?	1%
COc1cc(/C=C2\SC(=O)NC2=O)ccc1Oc1ccc([N+](=O)[O-])cc1[N+](=O)[O-]	?	14µM*	-17%	.	-10%	-9%
CCOC(=O)C1(C)/C(=N/Nc2ccccc2)C(=O)C(=O)N1c1ccccc1 (stereo not drawn)	-28%	18µM*	-7%	-8	-7%	-7%
CN(C)c1ccc(NC(=O)Nc2cccc(Cl)c2)cc1	14µM*[quencher]	13µM*	-11%	-14	10%	-3%
Cc1cccc(N2CCN(C(=O)c3cccn4c(=O)c5c(C)c(C)sc5nc34)CC2)c1C	-3%	?	-2%	40	2%	-5%
NNC(=O)CCCCCCCCCCOCCCCO	-14%	-15%	-8%	.	-6%	-4%
COC(=O)/C(=C/Nc1ccc(O)cc1)[N+](=O)[O-]	?	18µM*	?	-22	?	4%
CCOC(=O)c1csc(NC(=O)CSc2nnnn2-c2ccc(OC)cc2)n1	-16%	-20%	-17%	-17	?	0%
CCOC(=O)c1[nH]c(C)c(C(=O)c2cc(F)ccc2F)c1C	-6%	-2%	4%	-95*	3%	-2%
S=C(Nc1cccnc1)Nc1ccccc1Br	-7%	-9%	-8%	.	-11%	-2%
CC1(C)CC(=O)C(N=Nc2ccc3ncsc3c2)=C(O)C1	-10%	?	-22%	-3	5%	2%
Cc1cccc(C)c1NC(=O)COC(=O)CCC(=O)c1cccs1	-8%	-9%	-2%	.	-8%	-1%
CCN(CC)S(=O)(=O)c1ccc(N=NC2=C(O)CCCC2=O)cc1	-10%	-11%	40µM*	?	-2%	45µM*[fluorescent]
SMILES	Tau fluor counter	Tau fibril ThT	TRb-SRC2 inh	PNC inhibitor	Tau fibril FP	TexasRed fluor
O=C(CN1C(=O)c2cccc3cccc(c23)C1=O)N1CCN(c2ccccn2)CC1	15%	9%	-8%[53 µM]	-104*	9%	0%[53 µM]
CCN1CCN(c2ccc(N=Cc3ccc(O)cc3O)cc2)CC1	?	16µM*	-6%	.	?	-1%
NC1=NC(=O)/C(=C\c2ccco2)S1	?	18µM*	-7%	.	?	-15%
COC(=O)c1c(-c2cccs2)csc1NC(=O)c1cccc(Cl)c1	-25%	?	?	.	?	1122µM*[quencher]
OC[C@@H]1[C@@H](c2ccc(F)cc2)C(c2ccc(F)cc2)=NN1c1ccccc1	28µM*[quencher]	?	1%	.	-1%[81.3 µM]	-4%
Cc1ccc(NC(=S)NC(=O)/C=C/c2ccco2)c(O)c1	-30%	?	-14%	.	-1%	-9%
COc1ccc(C2=C(Nc3ccc(Br)c(C)c3)c3ccccc3C2=O)cc1	4µM*[quencher]	?	-6%	.	6%	1%
COC(=O)c1sc2ccccc2c1NC(=O)c1ccc(S(=O)(=O)N2CCCCC2)cc1	-26%	-7%	-1%	7	1%	1%
CN1CSC2=C(C#N)C(c3cccc(OCc4ccccc4)c3)CC(=O)N2C1 (stereo not drawn)	-20%	?	6%	27	?	-2%
Cc1nn(-c2ccccc2)c(OC(=O)c2cccs2)c1S(=O)(=O)c1ccc([N+](=O)[O-])cc1	-13%	-24%	-1%	?	11%	-3%
COc1ccc(/C=C(/C#N)c2nc(-c3ccc(Br)cc3)cs2)cc1	-23%	?	-5%	.	?	-35%
COc1cccc(-c2nc(NCCc3c[nH]c4ccc(OC)cc34)c3ccccc3n2)c1	14µM*[quencher]	?	8%	.	?	-8%
CCCC(=O)Nc1sc(C)c(-c2ccc(OC)cc2)c1C#N	-2%	-2%	-9%	35	-3%	3%
CC(=O)Oc1cccc(/C=C2\C=C(c3ccc(C)cc3)OC2=O)c1	-15%	?	-2%	.	-8%	-4%
COc1ccc2oc(=O)c(-c3csc(Nc4ccc(O)cc4)n3)cc2c1	3.2µM*[quencher]	2.2µM*	-6%	-3	-15%	-4%
COc1cccc(C2=NOC(C(=O)Nc3cccc(C(C)=O)c3)C2)c1 (stereo not drawn)	-9%	-2%	-21%	42	3%	0%
CCOc1cccc(CNn2cnnc2)c1OCc1ccccc1Cl	-5%	-6%	10%	-12	-1%	1%
c1ccc(-c2noc(-c3cccc4ccccc34)n2)nc1	-14%	?	9%	34	0%	4%
CSc1nc2ccc(NS(=O)(=O)c3c(Cl)cccc3Cl)cc2s1	10µM*[quencher]	?	-12%	-4	-3%	-2%
